# Experimental data: ChEMBL document CHEMBL3988442, “University of Dundee, Small-Polar-MMV Screening Library” (2021)
# Hit rate of the full screen: of about 38,000 compounds, about 1,200 (3.2%) showed an effect of 50% or more. The median lay at about -58%. Many of the other results were omitted from the sample, so strong results are more common in it than they were.
# System: Plasmodium falciparum
# Test: Calibr Malaria Delayed Death Assay SOP
# Assay type: functional, organism-based
# Set-up: scale not given: in the data most compounds retested in dose-response had high values
# Conditions: concentration 4.99e-06 (unit not given; other assays of the set use mol/L)
row,SMILES,Percent Effect [%]
1,COC1COC2(CCN(Cc3cccc(C#N)c3)CC2)C1.O=C(O)C(F)(F)F (stereo not drawn),-4.356
2,Cc1ccccc1C1(CN)CCOCC1,37.02
3,COc1ccc(F)c(F)c1CN1CC(=O)N(c2ccccc2C)CC1C (stereo not drawn),28.54
4,CC(C)(C)OC(=O)NC1CCCN(Cc2cccc(O)c2)C1 (stereo not drawn),51.54
5,CS(=O)(=O)CCCNc1cccc(COC2CCCCC2)c1,-119.3
6,COCCN(CC1CC1)c1nc(CCN)nc2ccccc12,8.553
7,Cc1ccc(NC(=O)CN2CCC(OCC3CCCO3)CC2)c(C)c1 (stereo not drawn),-25
8,CC(C(=O)Nc1ccc(N2CCCCC2)nc1)n1ccnc1 (stereo not drawn),-81.15
9,CCN(CC)C(CNS(=O)(=O)NCc1ccccc1)c1ccco1 (stereo not drawn),65.52
10,COc1cccc(CN2CCCC2Cn2nc(C)nc2C)c1 (stereo not drawn),-44.63
11,CCN1CCc2[nH]cnc2C12CCN(C(=O)CCc1cccs1)CC2,-14.54
12,Cc1nccn1-c1ccc(C(C)NCCc2ccccn2)cc1 (stereo not drawn),9.885
13,Cc1cc(C)c2nc(CN3CC[C@@H](O)C3)cc(O)c2c1,-11.32
14,CSc1nc2ncc3c(=O)n(CCN4CCCCC4)ccc3n2n1,-81.14
15,CO[C@@H]1CCN(c2nnc(C)s2)C[C@@H]1Cc1ccccc1.O=C(O)C(F)(F)F,-42.62
16,N#CCCN(C(=O)CN1CCCC1C1CCCCC1)c1ccccc1 (stereo not drawn),50.3
17,CCC(CNC1CCN(C(C)=O)CC1)Oc1cccc(C)c1 (stereo not drawn),51.47
18,CC(C)Nc1nc(N2CCCC2)nc2c1CN(C)CC2,48.45
19,Cc1ccccc1-c1noc(CN2CCn3c(nnc3C3CC3)C2)n1,50.31
20,Cc1cccc(C2(C(=O)NCC3CN(C)CCO3)CC2)c1 (stereo not drawn),-0.8202
21,Cc1noc(C)c1CNc1c(N2CCCC2)cccc1N1CCCC1,-39.5
22,Fc1cccc(OC2CCN(CCn3cc4ccccc4n3)CC2)c1,-79.08
23,CN1CCCN(C(=O)NCCNc2cnccn2)CC1,-4.347
24,Cc1nc(C)c(C)c(N2CCC3(CCN(C)C3)C2)n1 (stereo not drawn),18.67
25,Cc1ccc(OCC2CCCN(c3nc(CO)cs3)C2)cc1 (stereo not drawn),-23.08

row,SMILES,Percent Effect [%]
1,CC(C)Cc1cc(NC(=O)c2cc(Cl)c[nH]2)n(C)n1,10.73
2,CC(C)C1CCC(N2CCN(CCCS(C)(=O)=O)CC2)CC1 (stereo not drawn),11.68
3,CC(C)CN1C[C@H]2N(c3ncccn3)CCC[C@@]2(C(=O)NCC2CC2)C1,-72.47
4,CC(=O)c1cccc(OCc2cc(C(=O)N3CCCCO3)n[nH]2)c1,-55.13
5,COc1cccc(CN(C)C(=O)c2csc(-c3nnc[nH]3)n2)c1,-25.24
6,CN(C)[C@@H]1CCN(c2ncccn2)[C@H]1Cc1ccncc1.O=C(O)C(F)(F)F.O=C(O)C(F)(F)F,-10.95
7,C[C@H]1C[C@@H]2CCN(C(=O)c3cnccn3)C[C@H]2O1,-123.8
8,Cc1cc2n(n1)CC(CNC1CCN(Cc3ccncc3)CC1)CN2 (stereo not drawn),-3.89
9,Cc1cc(N2CCOCC2)ccc1NC(C)c1nc(C(C)C)no1 (stereo not drawn),-4.816
10,CS(=O)(=O)NC[C@]12COC[C@H]1CN(C(=O)CC1CCCC1)C2,-153.3
11,CCC(Nc1nc(CCN)nc2ccccc12)c1cccs1 (stereo not drawn),62.16
12,Cc1csc2c(N3CCC(Cn4cc(C(C)(C)O)nn4)CC3)ncnc12,-16.92
13,COCC1CC2(CCN(CC3CC3)CC2)CN1Cc1csc(C)n1.O=C(O)C(F)(F)F.O=C(O)C(F)(F)F (stereo not drawn),52
14,N#Cc1cccc(CN2CC[C@@H]3CO[C@@H](CN4CCCC4)[C@@H]3C2)c1.O=C(O)C(F)(F)F.O=C(O)C(F)(F)F,9.568
15,COC(=O)c1cnn(-c2cc(Oc3cccc(C)c3)ncn2)c1N,-10.04
16,CC(=O)N1CCCC1c1cccc(Cc2ccccc2Cl)n1 (stereo not drawn),-62.89
17,OCCN1CCC(CNCc2cn(-c3ccccc3)nn2)CC1,-75.43
18,CC(NC(=O)c1ccc(Cl)cc1)c1nnc(SCC(=O)O)n1C (stereo not drawn),-106.5
19,CC(C)(C)CN1CCCC12CCN(S(=O)(=O)c1ccccc1)C2.O=C(O)C(F)(F)F (stereo not drawn),29.05
20,NCCc1nc(N(Cc2cncs2)C2CC2)c2ccccc2n1,-36.69
21,CN(Cc1ccccc1)c1ncccc1CNC1CN2CCC1CC2 (stereo not drawn),62.39
22,O=C(Cc1ccccc1Cl)NCC1CCN(Cc2ccsc2)CC1,33.59
23,CN(C)c1ncc(CNC(=O)Nc2ccccc2F)n1C,-31.3
24,Cc1ccccc1CCC1CCCN(C(=O)Cc2cc(=O)[nH]c(N)n2)C1 (stereo not drawn),-123.2
25,CS(=O)(=O)N1CCOCC2(CCN(Cc3ccoc3)CC2)C1.O=C(O)C(F)(F)F,-77.45

row,SMILES,Percent Effect [%]
1,CCCn1ccnc1CN1CCCC(O)(CN2CCCC2)C1 (stereo not drawn),-81.98
2,CCN(CC)c1nc(C)cc(C(=O)Nc2ccc(Br)cc2)n1,-6.909
3,Cc1noc(C)c1CN1CC[C@H]2OCC[C@@]2(C(=O)NC2CCCC2)C1.O=C(O)C(F)(F)F,8.677
4,CCOCc1nc2c(c(N3CCN4CCCC4C3)n1)CCNCC2 (stereo not drawn),-33.92
5,OCCN1CCC(F)(F)C2(CCN(c3cccnc3)C2)C1 (stereo not drawn),-53.32
6,Clc1ccc(C2(NCc3noc(C4CC4)n3)CCC2)cc1,11.94
7,COc1ccc(S(=O)(=O)NCC(c2cccn2C)N(C)C)c(C)c1 (stereo not drawn),47.32
8,CN(CC1CCN(CCO)CC1)CC(O)c1ccc(F)c(F)c1 (stereo not drawn),76.36
9,CN(Cc1ccncc1)CC1CCCN(CCc2ccc(Cl)cc2)C1 (stereo not drawn),-30.31
10,CN(Cc1ccco1)[C@@H]1CN(Cc2cccs2)C[C@@H]2CCCO[C@@H]21.O=C(O)C(F)(F)F.O=C(O)C(F)(F)F,64.28
11,CN(C)CCN(C)S(=O)(=O)Cc1ccc(Br)cc1,62.66
12,Cc1cc(C)cc(NCCC(=O)NC2CCCCC2)c1,-32.74
13,Cc1ccc(CNC(c2ccc(F)cc2)c2nccn2C)o1 (stereo not drawn),-33.59
14,CC1(C)CN(C(CNS(N)(=O)=O)c2ccc(Cl)cc2)CCO1 (stereo not drawn),-0.7806
15,CC(=O)N(c1ccc(F)cc1)c1nc(CN2CCCC2C(C)C)cs1 (stereo not drawn),89.73
16,CC(O)(CNC(=O)c1cccnc1-n1cccn1)c1ccco1 (stereo not drawn),-10.35
17,Cc1cccc(CCC(=O)Nc2ccnn2C2CCS(=O)(=O)C2)c1 (stereo not drawn),-75.57
18,COCCN(Cc1ccccc1Cl)c1nc(CCN)nc2ccccc12,89.02
19,Cc1ncoc1C(=O)N1CC[C@@H](O)[C@@H](O)[C@H](N2CCC(F)(F)CC2)C1,-177.2
20,CCN(C(C)c1cccc(O)c1)S(=O)(=O)c1cccnc1 (stereo not drawn),75.64
21,CCN(C)CC(C)Cn1cnc(-c2ccccc2)c1C (stereo not drawn),-12.51
22,COc1cccc(CNc2cc(C)nc(-c3ccncc3)n2)c1OC,88.78
23,Cc1n[nH]c2ncc(CNC3CCN(Cc4ccccn4)CC3)cc12.Cl,-31.75
